Assay outcomes: PubChem, Sanford-Burnham Center for Chemical Genomics
TNAP inh pNP = human TNAP enzyme inhibitors, primary screen, biochemical, colorimetric, p-nitrophenol readout; purified TNAP, pNPP hydrolysis, absorbance 405 nm; 21,000 tested, under 10 active; inhibition, % at 20 µM
Target sequence (P05186 whole entry, looked up): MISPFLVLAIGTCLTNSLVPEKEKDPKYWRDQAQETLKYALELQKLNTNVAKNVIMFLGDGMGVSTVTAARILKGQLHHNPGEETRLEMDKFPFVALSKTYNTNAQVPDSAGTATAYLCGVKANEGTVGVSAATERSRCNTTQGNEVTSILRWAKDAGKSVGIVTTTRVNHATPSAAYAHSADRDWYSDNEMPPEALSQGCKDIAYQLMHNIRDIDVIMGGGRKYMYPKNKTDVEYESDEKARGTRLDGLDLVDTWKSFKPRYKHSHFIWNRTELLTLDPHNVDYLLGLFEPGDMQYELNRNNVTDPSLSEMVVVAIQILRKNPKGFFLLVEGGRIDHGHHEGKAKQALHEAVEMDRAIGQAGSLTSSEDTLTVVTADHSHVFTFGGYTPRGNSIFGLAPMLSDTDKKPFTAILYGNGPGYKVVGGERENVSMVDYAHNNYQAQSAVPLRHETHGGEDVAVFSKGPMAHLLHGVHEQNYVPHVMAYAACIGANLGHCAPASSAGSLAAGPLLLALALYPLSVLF
TNAP Pi inh = human TNAP enzyme inhibitors, primary screen, biochemical, colorimetric, phosphate release readout; inhibition, % at 20 µM; 21,000 tested, under 10 active; Alkaline phosphatase, tissue-nonspecific isozyme (Homo sapiens), P05186; purified TNAP, pNPP, malachite green phosphate absorbance
Each line names hits and unclear results; the compound was inactive in the other large screens. Only a sample is shown.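 How the source made its calls: active means inhibition above 50% at the 20 µM single-dose screen; inactive means the rest.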

S=c1[nH]nc(-c2ccco2)n1C1CCCCC1	none
CCC(Oc1ccccc1)C(=O)N1CC(C)CC(C)C1 (stereo not drawn)	none
CC(=O)C1=C(O)C(=O)N(c2cccc(C(=O)O)c2)C1c1ccc(F)cc1 (stereo not drawn)	none
CCN(Cc1cc2ccccc2[nH]c1=O)C(=O)C(C)C	none
COC(=O)CSc1nc2sc3c(c2c(=O)n1C1CCCCC1)CCN(C)C3	none
Nc1cc(C(=O)OCC(=O)NCc2ccco2)ccc1Cl	none
c1cc(CSc2nnc(-c3ccc4c(c3)OCO4)o2)ccn1	none
Cc1cc(C)cc(N(CC(=O)NCc2cccnc2)S(C)(=O)=O)c1	none
C/C(NCCN1CCOCC1)=C(\C#N)C(N)=O	none
Cc1ccc(S(=O)(=O)Nc2ccc(Br)cc2/C=N/n2cnnc2)cc1	none
O=c1[nH]c(CN2CCCCC2)nc2c1C1(CCCC1)Cc1ccccc1-2	none
O=C(NCc1ccccc1)c1ccc(COCC(F)(F)F)o1	none
CCN(CC)S(=O)(=O)c1ccc(NC(=O)COc2c(OC)cccc2OC)cc1	none
CCOC(=O)C1=C(C)NC(SCC(=O)Nc2nc(C)cs2)=C(C#N)C1c1cccs1 (stereo not drawn)	none
N#Cc1nc(-c2ccco2)oc1NCCCn1ccnc1	none
CCC(=O)Nc1ccc(S(=O)(=O)Nc2cccc(C)c2)cc1OC	none
Cc1ccc(C)n1-c1ccc(-c2nnc3n2CCCCC3)s1	none
O=C(COc1ccc(N2CC(C(=O)O)CC2=O)cc1)Nc1cccc(C(F)(F)F)c1 (stereo not drawn)	none
C#CCNc1nc(CC)nc2c1nnn2Cc1ccccc1F	none
CCOc1ccc(S(=O)(=O)NC(C)(C)C)cc1-c1nc2c(C(C)(C)C)nn(C)c2c(=O)[nH]1	none
CC1(C)Oc2ccc(C(=O)NC3CCCC3)cc2N(CC(=O)NC2CCCCC2)C1=O	none
CC(=O)C1=C(C)Nc2ncnn2C1c1ccccc1OCc1ccccc1 (stereo not drawn)	none
CCC(=O)OC1=C2C(=Nc3c(c(=O)n(C)c(=O)n3C)C2c2ccccc2)c2ccccc21 (stereo not drawn)	none
COCCn1c(-c2ccc(Cl)cc2)cnc1SCC(=O)NCc1cccs1	none
C=CCC1(O)C(=O)N2C(=C1C(=O)N1CCOCC1)c1ccccc1CC2(C)C (stereo not drawn)	none
Cc1ccc(C2C(C(=O)c3cc4ccccc4o3)=C(O)C(=O)N2CCCN(C)C)cc1 (stereo not drawn)	none
Cc1noc(C)c1CSc1nnc(-c2ccncc2)n1-c1ccc(Cl)c(Cl)c1	none
COc1ccccc1NS(=O)(=O)c1cc(C(=O)NCCN2CCOCC2)ccc1Cl	none
CC(=O)NC(Cc1ccccc1C)C(=O)NC1CCN(c2c3c(nc4ncnn24)CCC3)CC1 (stereo not drawn)	none
Cc1ccc(NC2=NC(c3ccco3)n3c(nc(C)cc3=O)N2)c(C)c1 (stereo not drawn)	none
Cc1cc(C)n(-c2nc3ccccc3c(=O)n2OCC(=O)Nc2c(C)cccc2C)n1	none
CCN(CC)CCN1C(=O)C(=O)/C(=C(/O)c2ccc(C)cc2)C1c1cccnc1 (stereo not drawn)	none
COc1ccc(-c2nc(C#N)c(N3CCCCCC3)o2)cc1OC	none
CCOCc1nc(N)[nH]c(=O)c1Cc1ccc(OC(C)C)cc1	none
CN1CCCN(C(=O)Cc2c(Cl)cccc2Cl)c2nc3ccccc3nc21	none
C=CCn1c(SCc2nc3ccccc3nc2C)nnc1-c1ccoc1C	none
CC(C)C(=O)Nc1cccc(NC(=O)CCN2C(=O)c3ccccc3S2(=O)=O)c1	none
COC(=O)c1cc(OC)c(OC)cc1NC(=O)c1cc(C)on1	none
CCn1c(SCC(=O)Nc2nc3ccc(OC)cc3s2)nc2c1c(=O)n(C)c(=O)n2C	none
COc1ccc(-c2nc(-c3cccs3)c(-c3cccs3)[nH]2)cc1O	none
COc1ccc(C)cc1-n1nnnc1SCC1CCCCO1 (stereo not drawn)	none
C=CCOc1ccc2ccccc2c1CNc1ncn[nH]1	none
CCCc1nc2ccccc2c(=O)n1/N=C/c1c(C)[nH]n(-c2ccc(C)cc2)c1=O	none
COC(=O)c1ccc2c(=O)n(CCN3CCOCC3)c(=S)[nH]c2c1	none
O=C(COC(=O)c1ccccc1S(=O)(=O)N1CCCCC1)NCC(F)(F)F	none
COCCCn1c(C)nc2c(c1=O)c1nc3ccccc3nc1n2CCc1ccccc1	none
COC(=O)c1cccc(NC(=O)CSc2nnc(C)n2Cc2ccccc2)c1	none
COCCCn1cnc2c(c1=O)c1nc3ccccc3nc1n2CCc1ccccc1	none
Nc1nnnn1CC(=O)OCc1cccc(Br)c1	none
O=C(O)c1cc2ccccc2n1-c1ccccc1	none
COc1ccc2c(=O)c3c(=O)n(Cc4ccco4)c(C4CCCCC4)nc3oc2c1	none
COc1ccccc1C1CC(c2ccc(Cl)cc2)Nc2ncnn21 (stereo not drawn)	none
Brc1ccc(-c2nnc3n2-c2ccccc2CC3)cc1	none
Cc1cc(-c2nn3c(C)nnc3s2)ccc1NC(=O)C(C)(C)C	none
COC(=O)C1=C(C)NC(C)=C(C(=O)OC)C1c1ccccc1OCc1c(C)no[n+]1[O-]	none
Cc1nn(Cc2ccccc2)c2sc(C(=O)N3CCN(Cc4ccc5c(c4)OCO5)CC3)cc12	none
Cc1nc(NC(=O)CSc2ccccc2N)sc1C	none
Cc1csc(N(C)C(=O)CSc2nnc(COc3cccc4ccccc34)o2)n1	none
COc1ccc(C(=O)CSc2nc3nc(C)cc(C)c3c(=O)[nH]2)cc1OC	none
O=C(Nn1c(Cc2cccs2)nc2ccccc2c1=O)c1cccs1	none
COC(=O)c1ccc(Oc2nc3ccccc3n3c(C)nnc23)cc1	none
CC1=C(C(=O)Nc2ccccc2C)C(c2ccc(C)o2)C2=C(CCCC2=O)N1 (stereo not drawn)	none
COc1ccc(-n2c(N)c(Br)c(=O)[nH]c2=O)cc1	none
O=C(NCc1ccc2c(c1)OCO2)C1CC(=O)N(c2ccc(O)cc2)C1 (stereo not drawn)	none
